# PubChem BioAssay (NCATS)
# Records with an inconclusive call do not appear. Activity calls are given as the source filed them. Calls come from the whole dose curve; as a rule, active = well fitted inhibition curve with a large enough effect; inconclusive = small, poorly fitted or top-dose-only effect; inactive = flat fitted curve, though single readings scatter.
# Tested on: KB-3-1
# Experiment: Cytotoxic Profiling of Annotated Libraries Using Quantitative High-Throughput Screening (AID 1296008); note: nearly all actives have a fitted effect of over 60% in size
# Conditions: Five cell lines viability, CellTiter-Glo ATP luminescence, 48-72 h; max response: hits give low values
# How it was run: (§1)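 Compounds were pin-transferred onto cells and incubated 48 or 72 hr at 37 degree Celsius, 95% humidity. CellTiter-Glo was added, plates sat 10 min at room temperature, then ATP-coupled luminescence was imaged as the viability read-out.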
# % is set by controls: 0 for no effect and ±100 for the full control effect.
SMILES,outcome,max response
COc1cc(/C=C2\CC[C@H]3COC[C@@H](c4cc(F)c(F)c(F)c4)N3C2=O)ccc1-n1cnc(C)c1,inactive,
CC/C=C\CC1C(=O)C=CC1(CCCCC1CCC(=O)O1)OC(C)=O (configuration not stated),,4.62% (inactive)
O=C(Nc1cccnc1)c1cc(-c2ccnc(F)c2)ccc1OCc1ccccc1,,6.84% (inactive)
C/C=C(\C)C(=O)OC1C[C@@]2(COC(C)=O)O[C@H]2/C=C\[C@@]2(C)O[C@@H]2[C@H]2OC(=O)C(COC(C)=O)=C12 (some centres not stated),,7.77% (inactive)
CCC/C=C/C=C/C1CC(O)C2(O)C(=O)OCC12 (configuration not stated),,7.96% (inactive)
C=C1C(=O)O[C@@H]2[C@H]1CC[C@H](C)[C@]1(CCC(=O)O1)C2(C)O (some centres not stated),inactive,
CCN(Cc1ccccc1)C(=O)Cn1c(=O)n(C)c2cnc(-c3ccccc3)nc21,inactive,
CC#CCn1c(N2CCCC(N)C2)nc2c1c(=O)n(Cc1nc(C)c3ccccc3n1)c(=O)n2C (configuration not stated),inactive,
O=C1COC2(CCN(S(=O)(=O)c3ccc(-c4ccc5cccnc5c4)cc3)CC2)CN1C1CC1,,7.72% (inactive)
NS(=O)(=O)c1ccc(NC(=O)Nc2ccc(F)cc2)cc1,,-12% (inactive)
COC(=O)C(Cc1ccc(OCCn2c(=O)sc3cc(C(=O)c4ccccc4)ccc32)cc1)C(=O)OC,,0.264% (inactive)
CC(C)(C)NC(=O)[C@H]1CC[C@H]2[C@@H]3CC[C@H]4NC(=O)CC[C@]4(C)[C@H]3CC[C@]12C,,-6.73% (inactive)
CC(=O)c1c(C)cc2cccc(O)c2c1O[C@@H]1O[C@H](CO)[C@@H](O)[C@H](O)[C@H]1O,inactive,
O=C([C@@H](Cc1cccc(C(F)(F)F)c1)NS(=O)(=O)c1cc(F)c2c(c1)CCNC2)N1CCCC1,inactive,
CC(C)(F)CC(NC(c1ccc(-c2ccc(S(C)(=O)=O)cc2)cc1)C(F)(F)F)C(=O)NC1(C#N)CC1 (configuration not stated),inactive,
COC(=O)C[C@H]1C(C)(C)[C@H](OC(=O)c2ccccc2)C2CC3=C4CC(=O)O[C@@H](c5ccoc5)[C@]4(C)CCC3[C@@]1(C)C2=O (some centres not stated),,0.65% (inactive)
Cc1cccc(N2CCN(C(=O)c3cc(S(=O)(=O)N(C)C)ccc3N3CCCC3)CC2)c1C,inactive,
Fc1ccc2c(CCNCc3cccc(OCC(F)(F)C(F)F)c3)c[nH]c2c1,,7.73% (inactive)
C=C1CC[C@H]2C(=C)CC[C@H]3C(=C)C(=O)O[C@@H]3[C@@H]12,,-8.05% (inactive)
CCCCC1CCC(c2nc(-c3ccncc3)no2)CC1 (configuration not stated),,-26.8% (inactive)
COC1C=C(C)C(O)(CO)C2(C)CCCC(C)(C)C12 (configuration not stated),,2.43% (inactive)
CC(C)OC(=O)N1CCC(Oc2ncnc3c2cnn3-c2ccc(S(C)(=O)=O)cc2F)CC1,,-25.6% (inactive)
CC(=O)O[C@@H]1CC2C(C)(C)C(=O)C=C[C@]2(C)C2CC[C@@]3(C)[C@H](c4ccoc4)OC(=O)[C@H]4O[C@]43[C@@]21C (some centres not stated),inactive,
O=C(NCC1CCN(Cc2cccc(Cl)c2)CC1)[C@@H]1CCCN(c2ncnc3c2nc2n3CCCC2)C1,,-6.02% (inactive)
CC(C)(Cc1nc(-c2ccc(O)cn2)no1)C(=O)NC1=C(C(=O)O)CCCC1,,2.15% (inactive)
CCCN(CCc1ccsc1)C1CCc2c(O)cccc2C1 (configuration not stated),,0.967% (inactive)
COc1cc(F)c(C(C)C)cc1-c1ccc(C(F)(F)F)cc1CN1C(=O)OC(c2cc(C(F)(F)F)cc(C(F)(F)F)c2)C1C (configuration not stated),inactive,
COC(=O)/C=C/C=C/C(=O)OC1C=C2COC(=O)C2(O)C2(C)CCCC(C)(C)C12 (configuration not stated),,4.64% (inactive)

# Tested on: NIH3T3
# Experiment: as above
# Conditions: Five cell lines viability, CellTiter-Glo ATP luminescence, 48-72 h; max response: hits give low values
# How it was run: as §1
SMILES,outcome,max response
C1=Cc2ccccc2C(=C2CCN(CCCCc3nn[nH]n3)CC2)c2ccccc21,inactive,
COc1c(CCC(=O)O)cccc1O[C@@H]1O[C@H](CO)[C@@H](O)[C@H](O)[C@H]1O,,0.319% (inactive)
CC(=O)OCC(=O)[C@@]12O[C@@H]1C[C@H]1[C@@H]3CC=C4C[C@@H](O)CC[C@]4(C)[C@H]3CC[C@@]12C,inactive,
O=C(O)c1cc(N(Cc2ccc(C3CCCCC3)cc2)C(=O)c2ccc(Oc3ccccc3)cc2)ccc1O,,-0.211% (inactive)
COc1ccc(CCO[C@@H]2O[C@H](CO[C@H]3OC[C@](O)(CO)[C@H]3O)[C@@H](OC(=O)/C=C/c3ccc(O)c(O)c3)[C@H](O[C@@H]3O[C@@H](C)[C@H](O)[C@@H](O)[C@H]3O)[C@H]2O)cc1OC,,-1.58% (inactive)
COc1ccc(S(=O)(=O)Nc2cc(Cl)cc(Cl)c2OC)cc1N1CCNCC1,,-3.81% (inactive)
COC(=O)c1ccc2c(c1)[nH]c1ncnc(NCCCN3CCCCC3)c12,inactive,
CN1CCN(C2=Nc3ccccc3Nc3ccc(OS(=O)(=O)C(F)(F)F)cc32)CC1,inactive,
CC[C@H](C)/C=C(C)/C=C/C1=CC2=CC(=O)[C@]3(C)OC(=O)[C@@H](C(C)=O)[C@@H]3C2=CO1,,-1.49% (inactive)
CN1CC[C@@H](c2c(O)cc(O)c3c(=O)cc(-c4ccc(C(F)(F)F)cc4Cl)oc23)[C@@H]1CO,,-4.65% (inactive)
CC(=O)O[C@@H]1CC[C@@]2(C)C(CC[C@]3(C)C2[C@H](O)C=C2[C@H]4[C@@H](C)[C@H](C)CC[C@]4(C)CC[C@]23C)[C@@]1(C)C(=O)O (some centres not stated),inactive,
COc1cc(/C=C2\CC[C@H]3COC[C@@H](c4cc(F)c(F)c(F)c4)N3C2=O)ccc1-n1cnc(C)c1,inactive,
CC/C=C\CC1C(=O)C=CC1(CCCCC1CCC(=O)O1)OC(C)=O (configuration not stated),,4.76% (inactive)
O=C(Nc1cccnc1)c1cc(-c2ccnc(F)c2)ccc1OCc1ccccc1,,4.92% (inactive)
C/C=C(\C)C(=O)OC1C[C@@]2(COC(C)=O)O[C@H]2/C=C\[C@@]2(C)O[C@@H]2[C@H]2OC(=O)C(COC(C)=O)=C12 (some centres not stated),,3.22% (inactive)
CCC/C=C/C=C/C1CC(O)C2(O)C(=O)OCC12 (configuration not stated),,4.66% (inactive)
C=C1C(=O)O[C@@H]2[C@H]1CC[C@H](C)[C@]1(CCC(=O)O1)C2(C)O (some centres not stated),,-19.6% (inactive)
CCN(Cc1ccccc1)C(=O)Cn1c(=O)n(C)c2cnc(-c3ccccc3)nc21,inactive,
CC#CCn1c(N2CCCC(N)C2)nc2c1c(=O)n(Cc1nc(C)c3ccccc3n1)c(=O)n2C (configuration not stated),inactive,
O=C1COC2(CCN(S(=O)(=O)c3ccc(-c4ccc5cccnc5c4)cc3)CC2)CN1C1CC1,,-10.8% (inactive)

SMILES,outcome,max response
NS(=O)(=O)c1ccc(NC(=O)Nc2ccc(F)cc2)cc1,,2.88% (inactive)
COC(=O)C(Cc1ccc(OCCn2c(=O)sc3cc(C(=O)c4ccccc4)ccc32)cc1)C(=O)OC,,2.75% (inactive)
CC(C)(C)NC(=O)[C@H]1CC[C@H]2[C@@H]3CC[C@H]4NC(=O)CC[C@]4(C)[C@H]3CC[C@]12C,,-8.88% (inactive)
CC(=O)c1c(C)cc2cccc(O)c2c1O[C@@H]1O[C@H](CO)[C@@H](O)[C@H](O)[C@H]1O,,-3.48% (inactive)
O=C([C@@H](Cc1cccc(C(F)(F)F)c1)NS(=O)(=O)c1cc(F)c2c(c1)CCNC2)N1CCCC1,inactive,
CC(C)(F)CC(NC(c1ccc(-c2ccc(S(C)(=O)=O)cc2)cc1)C(F)(F)F)C(=O)NC1(C#N)CC1 (configuration not stated),inactive,
COC(=O)C[C@H]1C(C)(C)[C@H](OC(=O)c2ccccc2)C2CC3=C4CC(=O)O[C@@H](c5ccoc5)[C@]4(C)CCC3[C@@]1(C)C2=O (some centres not stated),,0.65% (inactive)
Cc1cccc(N2CCN(C(=O)c3cc(S(=O)(=O)N(C)C)ccc3N3CCCC3)CC2)c1C,,-5.43% (inactive)
Fc1ccc2c(CCNCc3cccc(OCC(F)(F)C(F)F)c3)c[nH]c2c1,inactive,
C=C1CC[C@H]2C(=C)CC[C@H]3C(=C)C(=O)O[C@@H]3[C@@H]12,,-3.18% (inactive)
CCCCC1CCC(c2nc(-c3ccncc3)no2)CC1 (configuration not stated),,-3.82% (inactive)
COC1C=C(C)C(O)(CO)C2(C)CCCC(C)(C)C12 (configuration not stated),,-0.263% (inactive)
CC(C)OC(=O)N1CCC(Oc2ncnc3c2cnn3-c2ccc(S(C)(=O)=O)cc2F)CC1,,-1.21% (inactive)
CC(=O)O[C@@H]1CC2C(C)(C)C(=O)C=C[C@]2(C)C2CC[C@@]3(C)[C@H](c4ccoc4)OC(=O)[C@H]4O[C@]43[C@@]21C (some centres not stated),,-4.81% (inactive)
O=C(NCC1CCN(Cc2cccc(Cl)c2)CC1)[C@@H]1CCCN(c2ncnc3c2nc2n3CCCC2)C1,inactive,
CC(C)(Cc1nc(-c2ccc(O)cn2)no1)C(=O)NC1=C(C(=O)O)CCCC1,,-20.8% (inactive)
CCCN(CCc1ccsc1)C1CCc2c(O)cccc2C1 (configuration not stated),inactive,
COc1cc(F)c(C(C)C)cc1-c1ccc(C(F)(F)F)cc1CN1C(=O)OC(c2cc(C(F)(F)F)cc(C(F)(F)F)c2)C1C (configuration not stated),inactive,
COC(=O)/C=C/C=C/C(=O)OC1C=C2COC(=O)C2(O)C2(C)CCCC(C)(C)C12 (configuration not stated),,-4.83% (inactive)
